The values that follow come from PubChem BioAssay (EPA / NIEHS).

Structures are written as SMILES. Activity calls are given as the source filed them. How the source made its calls: active means hit-call score of the fitted dose curve at least 0.9, where 1 is the maximum; inactive means score below 0.9.

What all share (settings): mRNA level, 48 h; actives raise or lower the signal
Read-out in test [1]: Cytochrome P450 7A1 (Homo sapiens) (UniProt P22680)
Nature of the test: LTEA_HepaRG_CYP7A1: Life Technologies and Expression Analysis (LTEA) Assay for Cytochrome P450 7A1 (CYP7A1) using HepaRG (AID 2283496). Summed up:
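HepaRG cells plated 48 h, then switched to serum-free induction medium and exposed in duplicate for 48 h to 8-point half-log series from 100 uM in 0.5% DMSO. CYP7A1 mRNA by qRT-PCR (TaqMan), normalized to ACTB/GAPDH/POLR2A; bidirectional fit versus DMSO.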

Read-out in test [2]: Glutathione S-Transferase (GSTA2), GSTA2 (gene 2939)
Briefly: LTEA_HepaRG_GSTA2: Life Technologies and Expression Analysis (LTEA) Assay for Glutathione S-Transferase (GSTA2) using HepaRG (AID 2283497). Summed up: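 Differentiated human HepaRG cells were exposed in duplicate for 48 h in serum-free induction medium, 8 points from 100 uM top in half-log steps, 0.5% DMSO. GSTA2 mRNA was measured by TaqMan qRT-PCR, normalized to ACTB, GAPDH and POLR2A; bidirectional fit versus DMSO.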

Read-out in test [3]: growth arrest and DNA damage 45 (GADD45G), GADD45G (gene 10912)
Nature of the test: LTEA_HepaRG_GADD45G: Life Technologies and Expression Analysis (LTEA) Assay for growth arrest and DNA damage 45 (GADD45G) using HepaRG (AID 2283499). Summed up:
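GADD45G transcript level by qRT-PCR (housekeeping-normalized: ACTB, GAPDH, POLR2A) after 48 h chemical treatment of a single HepaRG lot in serum-free induction medium; eight-point half-log series up to 100 uM in 0.5% DMSO, duplicates, up- or down-regulation scored.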

Read-out in test [4]: Glutamate-cysteine ligase regulatory (GCLM), GCLM (gene 2730)
Nature of the test: LTEA_HepaRG_GCLM: Life Technologies and Expression Analysis (LTEA) Assay for Glutamate-cysteine ligase regulatory (GCLM) using HepaRG (AID 2283500). The gist of the method: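 Differentiated HepaRG cells exposed 48 h in serum-free induction medium to eight half-log concentrations up to 100 uM (0.5% DMSO). GCLM mRNA by TaqMan qRT-PCR, normalized to ACTB, GAPDH and POLR2A; bidirectional fit versus DMSO.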

Read-out in test [5]: Glutathione S-transferase M3 (GSTM3), GSTM3 (gene 2947)
Nature of the test: LTEA_HepaRG_GSTM3: Life Technologies and Expression Analysis (LTEA) Assay for Glutathione S-transferase M3 (GSTM3) using HepaRG (AID 2283501). Summed up:
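GSTM3 transcript levels came from Fluidigm TaqMan qRT-PCR normalized to three housekeeping genes, fitted in both directions against DMSO. HepaRG cultures received chemicals for 48 h in serum-free induction medium (0.5% DMSO), 8 half-log concentrations up to 100 uM, duplicate.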

Read-out in test [6]: Heat shock 70 kDa protein 1 (HSPA1A), gene 3303
Nature of the test: LTEA_HepaRG_HSPA1A: Life Technologies and Expression Analysis (LTEA) Assay for Heat shock 70 kDa protein 1 (HSPA1A) using HepaRG (AID 2283502). Summed up: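 Human HepaRG cells in serum-free induction medium were exposed in duplicate for 48 h to 8 half-log concentrations, highest 100 uM, in 0.5% DMSO. HSPA1A mRNA read by TaqMan qRT-PCR, normalized to ACTB, GAPDH, POLR2A, fitted bidirectionally against DMSO.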

Read-out in test [7]: Hypoxia-inducible factor 1-alpha (Homo sapiens) (UniProt Q16665)
Nature of the test: LTEA_HepaRG_HIF1A: Life Technologies and Expression Analysis (LTEA) Assay for Hypoxia-inducible factor 1 (HIF1A) Trancription factor using HepaRG (AID 2283503). The gist of the method: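 Differentiated HepaRG cells in serum-free induction medium exposed 48 h, in duplicate, to 8-point half-log series from 100 uM in 0.5% DMSO. HIF1A mRNA measured by TaqMan qRT-PCR, normalized to ACTB/GAPDH/POLR2A, fitted bidirectionally versus DMSO.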

Read-out in test [8]: 3-Hydroxy-3-Methylglutaryl-CoA Synthase 2 (HMGCS2), HMGCS2 (gene 3158)
Nature of the test: LTEA_HepaRG_HMGCS2: Life Technologies and Expression Analysis (LTEA) Assay for 3-Hydroxy-3-Methylglutaryl-CoA Synthase 2 (HMGCS2) using HepaRG (AID 2283504). Summed up: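 Readout is HMGCS2 transcript by qRT-PCR, housekeeping-normalised (ACTB/GAPDH/POLR2A) and fitted bidirectionally against 0.5% DMSO. Differentiated HepaRG cells received chemicals 48 h, duplicate wells, eight half-log concentrations topping at 100 uM.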

Read-out in the next test: HGF (gene 3082)
Briefly: LTEA_HepaRG_HGF: Life Technologies and Expression Analysis (LTEA) Assay for Hepatocyte Growth Facto (HGF) using HepaRG (AID 2283505). The gist of the method:
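HGF transcript was quantified by TaqMan qRT-PCR against three housekeeping genes after 48 h treatment of HepaRG cells. Exposure ran in duplicate over eight half-log steps topping at 100 uM in 0.5% DMSO vehicle.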

Read-out in test [9]: Insulin Like Growth Factor 1 (IGF1), IGF1 (gene 3479)
Briefly: LTEA_HepaRG_IGF1: Life Technologies and Expression Analysis (LTEA) Assay for Insulin Like Growth Factor 1 (IGF1) using HepaRG (AID 2283506). Summed up:
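Differentiated HepaRG cells in serum-free induction medium, exposed 48 h in duplicate to 8 half-log concentrations up to 100 uM in 0.5% DMSO. IGF1 mRNA by Fluidigm qRT-PCR, normalised to ACTB, GAPDH and POLR2A.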

Read-out in test [10]: Intercellular Adhesion Molecule 1 (ICAM1), ICAM1 (gene 3383)
Nature of the test: LTEA_HepaRG_ICAM1: Life Technologies and Expression Analysis (LTEA) Assay for Intercellular Adhesion Molecule 1 (ICAM1) using HepaRG (AID 2283507). Summed up: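 ICAM1 transcript levels measured by qRT-PCR, normalized to three housekeeping genes (ACTB, GAPDH, POLR2A), after 48 h chemical exposure of HepaRG cells. Duplicate eight-point half-log series from 100 uM in 0.5% DMSO; gain or loss fitted against vehicle.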

Read-out in test [11]: Insulin-like growth factor-binding protein 1 (IGFBP1), IGFBP1 (gene 3484)
Nature of the test: LTEA_HepaRG_IGFBP1: Life Technologies and Expression Analysis (LTEA) Assay for Insulin-like growth factor-binding protein 1 (IGFBP1) using HepaRG (AID 2283508). Summed up:
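Read-out is qRT-PCR transcript level normalized to three housekeeping genes, fitted in both directions against 0.5% DMSO. Differentiated HepaRG cells received eight half-log concentrations (top 100 uM) in duplicate for 48 h in serum-free induction medium.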

Read-out in test [12]: Interleukin 6 Receptor (IL6R), IL6R (gene 3570)
Nature of the test: LTEA_HepaRG_IL6R: Life Technologies and Expression Analysis (LTEA) Assay for Interleukin 6 Receptor (IL6R) using HepaRG (AID 2283510). Summed up: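 Differentiated HepaRG cells, plated 48 h, then exposed in duplicate for 48 h in serum-free induction medium to 8 half-log concentrations (top 100 uM, 0.5% DMSO). IL6R mRNA measured by TaqMan qRT-PCR, normalized to ACTB/GAPDH/POLR2A; bidirectional fit vs DMSO.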

Read-out in test [13]: Potassium channel subfamily K member 1 (KCNK1), KCNK1 (gene 3775)
Briefly: LTEA_HepaRG_KCNK1: Life Technologies and Expression Analysis (LTEA) Assay for Potassium channel subfamily K member 1 (KCNK1) using HepaRG (AID 2283511). The gist of the method:
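Differentiated HepaRG cells, 48 h exposure in serum-free induction medium with 0.5% DMSO; 8 concentrations, half-log from 100 uM, duplicate. KCNK1 mRNA by qRT-PCR, normalized to ACTB, GAPDH, POLR2A; bidirectional fit vs DMSO.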

Read-out in test [14]: Keratin 19 (KRT19), KRT19 (gene 3880)
Nature of the test: LTEA_HepaRG_KRT19: Life Technologies and Expression Analysis (LTEA) Assay for Keratin 19 (KRT19) using HepaRG (AID 2283512). Summed up: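 KRT19 transcript measured by TaqMan qRT-PCR, referenced to three housekeeping genes, after HepaRG cells received test chemicals for 48 h. Eight half-log concentrations, top 100 uM, 0.5% DMSO vehicle; increases and decreases both fitted.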

Read-out in test [15]: JUN Transcription Factor, JUN (gene 3725)
Briefly: LTEA_HepaRG_JUN: Life Technologies and Expression Analysis (LTEA) Assay for JUN Transcription Factor using HepaRG (AID 2283513). Summed up: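 HepaRG cells, 48 h post-plating, exposed 48 h in serum-free induction medium to 8-point half-log series (top 100 uM, 0.5% DMSO), duplicate; mRNA by qRT-PCR (TaqMan, Fluidigm), normalized to ACTB/GAPDH/POLR2A; bidirectional fit vs DMSO.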

Read-out in test [16]: Lipase C (LIPC), LIPC (gene 3990)
Nature of the test: LTEA_HepaRG_LIPC: Life Technologies and Expression Analysis (LTEA) Assay for Lipase C (LIPC) using HepaRG (AID 2283514). The gist of the method:
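HepaRG cells, 48 h after plating, treated in duplicate for 48 h in serum-free induction medium over 8 half-log concentrations from 100 uM, 0.5% DMSO. LIPC mRNA by TaqMan qRT-PCR normalized to ACTB/GAPDH/POLR2A; bidirectional fit versus DMSO.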

Read-out in test [17]: Lipoprotein lipase (LPL), LPL (gene 4023)
Nature of the test: LTEA_HepaRG_LPL: Life Technologies and Expression Analysis (LTEA) Assay for Lipoprotein lipase (LPL) using HepaRG (AID 2283515). The gist of the method: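 Differentiated HepaRG cells, plated 48 h, then exposed 48 h in serum-free induction medium to 8 concentrations (top 100 uM, half-log steps) in 0.5% DMSO, duplicate. LPL mRNA measured by qRT-PCR, normalized to ACTB, GAPDH and POLR2A.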

Read-out in test [18]: Interleukin 6 (IL6), IL6 (gene 3569)
Nature of the test: LTEA_HepaRG_IL6: Life Technologies and Expression Analysis (LTEA) Assay for Interleukin 6 (IL6) using HepaRG (AID 2283509). Summed up:
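HepaRG cells exposed in duplicate for 48 h to eight half-log concentrations, top 100 uM, in 0.5% DMSO serum-free induction medium. mRNA measured by qRT-PCR, normalized to ACTB, GAPDH and POLR2A. Bidirectional fit versus DMSO.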

Chain of Hypoxia-inducible factor 1-alpha (Homo sapiens) (Q16665 whole entry, looked up): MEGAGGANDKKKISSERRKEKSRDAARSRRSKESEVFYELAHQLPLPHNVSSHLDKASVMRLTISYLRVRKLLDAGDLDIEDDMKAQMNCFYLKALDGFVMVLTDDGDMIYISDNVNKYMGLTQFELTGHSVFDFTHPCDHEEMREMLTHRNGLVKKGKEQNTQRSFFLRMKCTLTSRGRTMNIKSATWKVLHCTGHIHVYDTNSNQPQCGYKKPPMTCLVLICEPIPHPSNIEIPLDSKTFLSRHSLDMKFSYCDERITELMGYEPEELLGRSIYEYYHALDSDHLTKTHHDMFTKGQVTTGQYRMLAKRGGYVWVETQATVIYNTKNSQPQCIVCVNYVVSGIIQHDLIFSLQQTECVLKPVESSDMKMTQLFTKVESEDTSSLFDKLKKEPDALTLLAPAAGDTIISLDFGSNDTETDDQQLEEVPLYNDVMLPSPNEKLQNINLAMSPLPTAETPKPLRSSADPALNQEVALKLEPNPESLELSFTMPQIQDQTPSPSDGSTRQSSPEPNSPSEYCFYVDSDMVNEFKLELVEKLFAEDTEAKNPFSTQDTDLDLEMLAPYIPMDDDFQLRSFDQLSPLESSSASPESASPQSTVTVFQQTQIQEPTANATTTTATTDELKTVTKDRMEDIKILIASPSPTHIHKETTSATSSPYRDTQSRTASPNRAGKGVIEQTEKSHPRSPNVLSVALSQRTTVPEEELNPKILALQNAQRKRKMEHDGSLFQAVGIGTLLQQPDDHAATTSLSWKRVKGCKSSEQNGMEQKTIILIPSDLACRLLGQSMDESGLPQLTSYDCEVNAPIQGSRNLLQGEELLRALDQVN

Take `CCCCCCCCCCCCCCO`: the call in test [1], in [2], in [3], in test [4], in [5] and in test [6] was inactive. In addition, the outcome (in test [7]; in [8]; in the test with HGF (gene 3082); in [9]; in test [10]; in test [11]) was inactive. Also, the compound was classed as inactive in [12], in [13], in [14], in test [15], in [16] and in test [17].
By AC50 is commonly meant the concentration at which the activity in the assay is half-maximal. For `c1ccc2ncccc2c1`, the result in [1], in [2], in test [3], in test [4], in test [6] and in test [8] was inactive. Besides, the result (with HGF (gene 3082); in test [9]; in test [10]; in [11]; in test [18]; in test [12]) was inactive. Also, the compound was called inactive in test [13], in test [14], in test [15], in [16] and in test [17]. In addition, in test [7], the AC50 was 50 µM (active).
`C[C@@H](Oc1ccc(CNC(=O)c2cccnc2Oc2ccc3c(c2)OCO3)c(F)c1)C(=O)O`: the call (in test [1]; in [2]; in [4]; in [6]; in [7]; with HGF (gene 3082)) was inactive. The compound was called inactive in test [9], in test [10], in [11], in test [18], in [12] and in [13]. For the same compound, the call in test [14], in test [15], in [16] and in [17] was inactive. Moreover, the AC50 in [8] is 25.8 µM (active).
